# PI5P4Ka inh – qHTS for Inhibitors of phosphatidylinositol 5-phosphate 4-kinase (PI5P4K); actives 1.2% (n = 330,000); max response, %; PI5P4Kalpha enzyme, ADP-Glo luminescence, 60 min; hits give low values; Phosphatidylinositol 5-phosphate 4-kinase type-2 alpha (Homo sapiens), P48426; active = max response of -50% or lower; inconclusive = between -30% and -50%; inactive = -30% or higher; note: value at the top dose of about 77 µM; % is set by controls: 0 for no effect and ±100 for the full control effect
# Target sequence (P48426 whole entry, looked up): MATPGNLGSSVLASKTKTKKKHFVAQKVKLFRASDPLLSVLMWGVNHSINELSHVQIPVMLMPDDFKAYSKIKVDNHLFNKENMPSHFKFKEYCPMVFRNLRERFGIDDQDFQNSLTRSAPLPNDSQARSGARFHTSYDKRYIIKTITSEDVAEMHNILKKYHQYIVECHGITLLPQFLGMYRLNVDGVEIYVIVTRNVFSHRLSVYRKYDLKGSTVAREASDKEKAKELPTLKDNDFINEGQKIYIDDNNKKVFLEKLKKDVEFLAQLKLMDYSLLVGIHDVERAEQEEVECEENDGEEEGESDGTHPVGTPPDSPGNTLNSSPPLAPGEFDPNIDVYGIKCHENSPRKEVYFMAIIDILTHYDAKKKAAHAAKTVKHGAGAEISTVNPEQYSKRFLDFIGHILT
#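 Human PI5P4Kalpha with substrate in 0.038 M HEPES pH 7.4, 0.28 mM EGTA, 0.1% CHAPS, 5% DMSO; reaction started with 5 microM ATP (final), 60 min at room temperature. ADP formed read by ADP-Glo luminescence.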
# DRD3 agonist – qHTS of D3 Dopamine Receptor Agonist: qHTS | D(3) dopamine receptor (Homo sapiens), P35462 | D3R DiscoveRx beta-arrestin cells, luminescence, 90 min | max activation, % | actives 0.58% (n = 410,000); in the data active = max activation above about 30%; note: 0% is about no effect
#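 Agonist-mode cell screen: cells plated at 1500/well and incubated overnight at 37 °C, then exposed to library compounds for 90 min at 37 °C. Detection reagent was added for 30–60 min at room temperature, and luminescence was read.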
# DRD3 antagonist – qHTS of D3 Dopamine Receptor Antagonist: qHTS; D(3) dopamine receptor (Homo sapiens), P35462; D3R cells, DiscoveRx beta-arrestin luminescence, antagonist mode; hits give low values; max response, negative = inhibition, %; actives 2.5% (n = 360,000); AID 652054, 2013; in the data active = max response below about -50%; inconclusive = no clear call, values can overlap the other calls; note: % is set by controls: 0 for no effect and ±100 for the full control effect
#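 Cells expressing the human receptor were seeded at 1500 cells/well, incubated overnight at 37 degrees C in 5% CO2, then exposed to library compounds with dopamine controls for 90 minutes at 37 degrees C before luminescent detection.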
# PI4K2A block – qHTS for small molecular inhibitors of PI4K2A. Phosphatidylinositol 4-kinase type 2-alpha (Homo sapiens), Q9BTU6. purified PI4K2A, ADP-Glo luminescence, 1 h; hits give low values. activity change, negative = inhibition, % at 76.9 µM. actives 0.13% (n = 420,000); in the data active = activity change below about -50%; inconclusive = mostly about -30% to -49%;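 note: -100% = wells without enzyme as full effect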
#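 Compounds are screened against recombinant PI4K2A using PI as substrate and ATP, the latter dispensed at 300 microM. Reactions run one hour at ambient temperature before ADP-Glo detection; full inhibition defined by wells lacking enzyme.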
# LDHA block – qHTS assay for inhibitors of human lactate dehydrogenase. activity change, % (values are at about 110 or 230 µM). AID 1347041, 2019. actives 0.15% (n = 480,000). L-lactate dehydrogenase A chain (Homo sapiens), P00338. purified LDHA, NADH/diaphorase-resazurin fluorescence; hits give low values; in the data active = activity change below about -30%; inconclusive = mostly about -25% to -30%;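 note: plate controls were DMSO wells for no effect and wells without enzyme for full effect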
#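 LDH5 2 nM; NADH 0.06 mM, pyruvate 0.2 mM; 200 mM Tris pH 7.4, EDTA, Tween-20; 5 min RT. Detection: diaphorase 0.133 mg/mL + resazurin 37 µM, fluorescence ex540/em590 at 0 and 20 min; normalized to enzyme-free and DMSO wells.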
# * hit, by the source's call; ? = inconclusive; . = no result shown; ! = repeats disagree. A selection: hits, their analogues and other compounds. The true share with any hit is near 3.3%.
SMILES,PI5P4Ka inh,DRD3 agonist,DRD3 antagonist,PI4K2A block,LDHA block
Cc1ccc(CSc2nnc(COc3ccc(Cl)cc3)n2C)cc1,.,.,.,.,-1
COc1cccc(-c2cc(=O)c3ccccc3o2)c1N,.,.,.,1,.
CC1CCN(C(=O)CSc2nc3ccccc3[nH]2)CC1,.,-38,-53*,1,-4
CCn1c(SCc2nc3sc(C(=O)O)c(C)c3c(=O)[nH]2)nnc1-c1ccc(Cl)cc1,-56*,1,4,0,1
COc1ccc(OC)c(C2CC(=O)N3CN(c4ccccc4)CSC3=C2C#N)c1 (stereo not given),-85*,10,-8,-11,4
O=C(c1ccc(Cn2cncn2)cc1)N1CCN(c2ccccc2)CC1,.,.,.,.,4
Cc1[nH]n(-c2ccccc2)c(=O)c1C(C[N+](=O)[O-])c1ccc(F)cc1 (stereo not given),-6,1,-4,-4,0
O=C(/C=C/c1ccc(Cl)cc1)NC(=S)Nc1ccc(CN2CCOCC2)cc1,-3,-11,-65*,1,-8
CCOC(=O)Cc1csc(-n2sc3ccccc3c2=O)n1,-107*,-7,-15,-11,-7
COc1ccccc1C(=O)Nc1ccc2oc(-c3ccccc3)cc(=O)c2c1,.,.,.,.,-8
CC1CC(C)CN(CCOCCSc2ccc(Cl)cc2)C1 (stereo not given),0,-14,-80*,1,-13
O=C(c1ccc(Cl)cc1)C(CN1CCCCC1)c1ccccc1 (stereo not given),3,-26,-73*,30,-1
CCn1ccnc1CNCc1ccc(OCC(O)CN(C)Cc2ccccc2)cc1 (stereo not given),1,-6,-59*,3,-2
CCC(C)c1ccc(-c2csc(NC(=O)Cn3c(=O)c4c(ncn4C)n(C)c3=O)n2)cc1 (stereo not given),.,.,.,.,1
NC(=O)c1ccc(CN(CCc2cccs2)Cc2cccs2)cc1,.,.,.,.,8
CCN(CCO)Cc1csc2cc(C)ccc12,4,-38,-6,-1,0
Cc1ccc(O)c(N=Cc2cc(Cc3ccccc3)cc([N+](=O)[O-])c2O)c1,-64*,10,?,?,13
O=C(O)CCN1CCc2ccccc21,4,4,4,-9,2
COc1ccc(C(=O)N2CCN(CCNC(=O)C(=O)Nc3ccc(F)cc3)CC2)cc1,0,-8,-9,7,-4
COc1cc2cc(CCCOC(=O)c3cc(OC)c(OC)c(OC)c3)oc(=O)c2cc1OC,-1,55*,16,1,1
C#CCOCCOCCOCCNc1nc(N2CCN(C(=O)C(Cc3cc4ccccc4[nH]3)n3cc(C(N)Cc4ccc(O)cc4)nn3)CC2)nc(N2CCN(C(=O)C(Cc3cc4ccccc4[nH]3)n3cc(C(N)Cc4ccc(O)cc4)nn3)CC2)n1 (stereo not given),-92*,-11,-7,-4,-2
COc1cc(Cl)ccc1OC1(C)CCN(Cc2ccc(SC)cc2)C1 (stereo not given),7,-16,-70*,-2,-4
Cc1ccc(C(=O)CSc2nnc(-c3ccco3)n2Cc2ccccc2)cc1,-51*,8,-3,-3,-7
NS(=O)(=O)c1ccc(N/N=C/c2ccc(C(=O)O)cc2)c([N+](=O)[O-])c1,-14,0,-51*,-20,-18
COc1ccc(NC(=O)c2cc(-c3cccnc3)nc3c(C)c(C)ccc23)c(OC)c1,.,48*,22,-3,3
SMILES,PI5P4Ka inh,DRD3 agonist,DRD3 antagonist,PI4K2A block,LDHA block
c1ccc(CNc2ccc(N3CCCCC3)cc2)cc1,.,.,.,.,12
O=C(N=Nc1c(O)[nH]c2ccccc12)c1cc(-c2cccs2)[nH]n1,-16,8,39,3,-39*
N#C/C(=C/c1ccc(O)c(Br)c1)C(=O)Nc1ccccc1C(F)(F)F,.,.,.,.,5
S=C1NC2(CCCCC2)N=C1c1ccc(Cl)c(Cl)c1,.,.,.,.,-1
Cc1ccc(Cn2nnnc2CN2CCC(NC(=O)c3ccc(Br)cc3)CC2)cc1,6,1,-65*,2,-1
CC(=O)c1c[nH]c(C(=O)NC(c2cccc(F)c2)c2nccn2C)c1 (stereo not given),.,.,.,.,-3
Cc1ccc(S(=O)(=O)NC(N)=NCCC[C@@H](N)C(=O)Nc2cc(C(F)(F)F)ccc2Cl)cc1,.,.,.,.,1
CCCNC(=O)c1cc(C2CCCCN2S(=O)(=O)c2ccccc2)on1 (stereo not given),1,-13,-24,0,0
COc1ccccc1Cc1nnc(NC(=O)C2CCCO2)s1 (stereo not given),.,.,.,.,-6
CCN(CC)CC(C)(C)C(=O)/C=C/c1ccc(/C=C/C(=O)C(C)(C)CN(CC)CC)cc1,-8,-14,-64*,14,-12
